ChEMBL document CHEMBL1961873, “Compounds: GSK PKIS; Assays: Nanosyn kinase panel” (2012)

Experiments:
[1] = target: Sphingosine kinase 1 (Homo sapiens) (UniProt Q9NYA1); settings: at 1 µM;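 also: mean SPHK1 inhibition value reported from the GSK PKIS kinase panel screen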
[2] = target: T1, Sphingosine kinase 2 (Homo sapiens) (UniProt Q9NRA0); settings: at 0.1 µM
T1 sequence (whole entry): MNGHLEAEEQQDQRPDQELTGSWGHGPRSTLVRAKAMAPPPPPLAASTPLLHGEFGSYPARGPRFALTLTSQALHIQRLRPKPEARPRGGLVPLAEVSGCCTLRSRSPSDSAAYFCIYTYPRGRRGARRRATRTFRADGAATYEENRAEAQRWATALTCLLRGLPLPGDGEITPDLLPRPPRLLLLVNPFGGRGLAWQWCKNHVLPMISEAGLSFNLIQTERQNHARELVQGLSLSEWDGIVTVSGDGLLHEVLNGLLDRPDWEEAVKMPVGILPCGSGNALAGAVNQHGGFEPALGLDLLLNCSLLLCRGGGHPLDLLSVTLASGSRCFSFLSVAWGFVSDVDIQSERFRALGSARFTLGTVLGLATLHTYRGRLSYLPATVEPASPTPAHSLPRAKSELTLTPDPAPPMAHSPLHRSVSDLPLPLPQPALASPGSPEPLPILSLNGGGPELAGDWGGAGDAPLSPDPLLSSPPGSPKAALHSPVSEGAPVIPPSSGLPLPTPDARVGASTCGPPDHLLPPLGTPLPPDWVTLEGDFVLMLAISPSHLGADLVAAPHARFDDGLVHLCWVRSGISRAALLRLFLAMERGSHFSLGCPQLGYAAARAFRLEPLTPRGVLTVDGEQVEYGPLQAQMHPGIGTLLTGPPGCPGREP

[3] = target: T1, Sphingosine kinase 2 (Homo sapiens); settings: at 1 µM
[4] = target: Casein kinase II subunit alpha (Homo sapiens) (UniProt P68400); settings: at 0.1 µM
Chain of Casein kinase II subunit alpha (Homo sapiens) (P68400 whole entry, looked up): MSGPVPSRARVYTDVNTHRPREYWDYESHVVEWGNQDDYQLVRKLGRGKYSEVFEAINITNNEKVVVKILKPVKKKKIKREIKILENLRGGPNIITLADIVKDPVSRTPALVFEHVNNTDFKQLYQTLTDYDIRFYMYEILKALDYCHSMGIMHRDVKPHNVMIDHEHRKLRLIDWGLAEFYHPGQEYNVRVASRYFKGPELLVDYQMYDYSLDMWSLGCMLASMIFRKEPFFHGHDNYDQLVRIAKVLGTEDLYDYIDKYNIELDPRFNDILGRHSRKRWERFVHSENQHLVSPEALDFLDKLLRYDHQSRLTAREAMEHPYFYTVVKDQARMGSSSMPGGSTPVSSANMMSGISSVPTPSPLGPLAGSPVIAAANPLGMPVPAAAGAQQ

[5] = target: Casein kinase II subunit alpha (Homo sapiens) (UniProt P68400); settings: at 1 µM
[6] = target: T2, Inhibitor of nuclear factor kappa-B kinase subunit alpha (Homo sapiens) (UniProt O15111); settings: at 0.1 µM
T2 sequence (whole entry): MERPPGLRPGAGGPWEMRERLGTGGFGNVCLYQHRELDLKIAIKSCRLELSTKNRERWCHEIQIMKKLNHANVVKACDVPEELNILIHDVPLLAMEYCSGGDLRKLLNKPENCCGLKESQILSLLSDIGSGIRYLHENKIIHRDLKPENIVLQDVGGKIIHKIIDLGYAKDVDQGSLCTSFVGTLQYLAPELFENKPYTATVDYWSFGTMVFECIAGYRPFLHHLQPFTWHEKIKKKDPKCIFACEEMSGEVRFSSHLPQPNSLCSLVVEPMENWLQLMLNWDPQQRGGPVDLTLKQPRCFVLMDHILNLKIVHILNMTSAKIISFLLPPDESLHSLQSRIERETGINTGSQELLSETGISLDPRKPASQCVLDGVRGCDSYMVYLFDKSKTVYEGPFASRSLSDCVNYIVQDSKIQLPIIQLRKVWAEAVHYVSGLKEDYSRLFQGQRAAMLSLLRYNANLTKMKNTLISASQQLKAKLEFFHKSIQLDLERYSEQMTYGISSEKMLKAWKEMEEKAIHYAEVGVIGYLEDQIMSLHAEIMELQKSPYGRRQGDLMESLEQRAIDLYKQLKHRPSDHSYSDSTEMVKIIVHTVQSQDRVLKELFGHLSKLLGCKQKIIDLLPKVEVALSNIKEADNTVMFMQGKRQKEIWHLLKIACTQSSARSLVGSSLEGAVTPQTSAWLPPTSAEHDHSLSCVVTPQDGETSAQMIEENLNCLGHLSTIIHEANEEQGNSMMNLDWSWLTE

[7] = target: T2, Inhibitor of nuclear factor kappa-B kinase subunit alpha (Homo sapiens); settings: at 1 µM
[8] = target: T3, Inhibitor of nuclear factor kappa-B kinase subunit beta (Homo sapiens) (UniProt O14920); settings: at 0.1 µM
T3 sequence (whole entry): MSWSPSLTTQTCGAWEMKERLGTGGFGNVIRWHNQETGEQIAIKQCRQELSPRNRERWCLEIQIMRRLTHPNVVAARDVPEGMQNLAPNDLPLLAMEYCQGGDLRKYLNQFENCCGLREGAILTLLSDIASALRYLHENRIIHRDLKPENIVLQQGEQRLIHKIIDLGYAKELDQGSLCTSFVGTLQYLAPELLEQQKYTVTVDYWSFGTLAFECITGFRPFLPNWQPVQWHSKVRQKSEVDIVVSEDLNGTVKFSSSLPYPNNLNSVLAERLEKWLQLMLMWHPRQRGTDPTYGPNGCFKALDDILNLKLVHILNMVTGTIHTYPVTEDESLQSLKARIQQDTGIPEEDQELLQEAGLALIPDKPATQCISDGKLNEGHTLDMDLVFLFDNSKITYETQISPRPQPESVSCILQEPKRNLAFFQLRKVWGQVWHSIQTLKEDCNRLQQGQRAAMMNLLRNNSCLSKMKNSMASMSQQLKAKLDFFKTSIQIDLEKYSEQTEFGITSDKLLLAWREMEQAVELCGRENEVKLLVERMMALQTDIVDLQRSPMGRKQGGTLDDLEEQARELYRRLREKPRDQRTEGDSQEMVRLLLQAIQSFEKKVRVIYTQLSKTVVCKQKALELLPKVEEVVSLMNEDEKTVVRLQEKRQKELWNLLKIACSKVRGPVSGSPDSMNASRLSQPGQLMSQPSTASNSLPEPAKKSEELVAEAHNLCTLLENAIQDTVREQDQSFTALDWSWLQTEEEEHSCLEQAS

[9] = target: T3, Inhibitor of nuclear factor kappa-B kinase subunit beta (Homo sapiens); settings: at 1 µM
[10] = target: T4, Inhibitor of nuclear factor kappa-B kinase subunit epsilon (Homo sapiens) (UniProt Q14164); settings: at 0.1 µM
T4 sequence (whole entry): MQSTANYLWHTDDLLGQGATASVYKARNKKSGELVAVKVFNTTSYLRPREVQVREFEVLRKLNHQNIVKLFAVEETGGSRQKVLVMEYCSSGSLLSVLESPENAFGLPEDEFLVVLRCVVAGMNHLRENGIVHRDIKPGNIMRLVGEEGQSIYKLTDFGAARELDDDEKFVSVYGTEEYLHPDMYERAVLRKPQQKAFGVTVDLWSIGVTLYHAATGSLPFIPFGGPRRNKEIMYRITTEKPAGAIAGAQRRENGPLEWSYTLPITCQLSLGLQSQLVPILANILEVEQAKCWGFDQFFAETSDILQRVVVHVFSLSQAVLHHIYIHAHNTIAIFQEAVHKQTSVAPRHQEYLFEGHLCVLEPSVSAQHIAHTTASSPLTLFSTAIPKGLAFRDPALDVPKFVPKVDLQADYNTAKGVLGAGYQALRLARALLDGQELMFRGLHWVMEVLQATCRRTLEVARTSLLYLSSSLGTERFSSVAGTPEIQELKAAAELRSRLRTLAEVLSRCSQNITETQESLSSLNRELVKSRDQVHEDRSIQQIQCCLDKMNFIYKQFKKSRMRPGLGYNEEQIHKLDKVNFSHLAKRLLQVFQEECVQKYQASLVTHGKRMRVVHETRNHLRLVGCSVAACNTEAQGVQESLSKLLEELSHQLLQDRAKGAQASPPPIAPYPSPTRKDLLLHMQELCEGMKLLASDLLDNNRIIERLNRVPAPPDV

[11] = target: T4, Inhibitor of nuclear factor kappa-B kinase subunit epsilon (Homo sapiens); settings: at 1 µM
[12] = target: T5, Serine/threonine-protein kinase Nek1 (Homo sapiens) (UniProt Q96PY6); settings: at 0.1 µM
T5 sequence (whole entry): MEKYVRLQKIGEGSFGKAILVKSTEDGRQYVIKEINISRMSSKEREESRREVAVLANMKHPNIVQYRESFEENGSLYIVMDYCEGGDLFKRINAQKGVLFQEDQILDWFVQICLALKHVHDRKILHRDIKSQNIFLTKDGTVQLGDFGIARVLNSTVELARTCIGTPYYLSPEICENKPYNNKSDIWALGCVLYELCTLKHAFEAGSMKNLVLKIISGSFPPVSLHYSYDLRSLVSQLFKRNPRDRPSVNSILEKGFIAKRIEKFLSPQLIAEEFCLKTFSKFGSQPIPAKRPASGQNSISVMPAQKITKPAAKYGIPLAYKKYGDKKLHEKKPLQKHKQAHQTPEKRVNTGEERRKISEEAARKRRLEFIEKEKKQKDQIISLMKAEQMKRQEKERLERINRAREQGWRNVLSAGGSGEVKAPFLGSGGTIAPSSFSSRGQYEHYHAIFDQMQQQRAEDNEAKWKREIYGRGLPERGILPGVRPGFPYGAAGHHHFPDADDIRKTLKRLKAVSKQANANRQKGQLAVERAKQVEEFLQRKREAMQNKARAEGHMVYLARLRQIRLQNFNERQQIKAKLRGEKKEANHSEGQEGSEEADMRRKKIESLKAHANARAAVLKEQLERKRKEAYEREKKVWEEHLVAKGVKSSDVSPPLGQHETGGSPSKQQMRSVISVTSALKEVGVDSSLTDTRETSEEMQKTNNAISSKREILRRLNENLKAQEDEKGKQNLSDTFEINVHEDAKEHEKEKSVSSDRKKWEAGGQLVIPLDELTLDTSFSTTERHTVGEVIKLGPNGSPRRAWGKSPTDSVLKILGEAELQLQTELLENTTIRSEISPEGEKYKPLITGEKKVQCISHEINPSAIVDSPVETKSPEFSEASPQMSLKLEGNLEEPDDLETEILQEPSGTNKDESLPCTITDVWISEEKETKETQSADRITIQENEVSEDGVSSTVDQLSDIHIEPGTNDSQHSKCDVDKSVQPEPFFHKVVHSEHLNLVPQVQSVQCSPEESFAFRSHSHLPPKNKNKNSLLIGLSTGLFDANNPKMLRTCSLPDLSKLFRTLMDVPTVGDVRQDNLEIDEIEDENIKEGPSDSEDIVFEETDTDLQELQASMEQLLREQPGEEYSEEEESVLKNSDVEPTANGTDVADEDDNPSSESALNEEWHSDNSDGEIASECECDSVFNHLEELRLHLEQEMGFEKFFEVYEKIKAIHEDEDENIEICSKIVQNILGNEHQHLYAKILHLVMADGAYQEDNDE

[13] = target: T5, Serine/threonine-protein kinase Nek1 (Homo sapiens); settings: at 1 µM
[14] = target: T6, Serine/threonine-protein kinase Nek2 (Homo sapiens) (UniProt P51955); settings: at 0.1 µM
T6 sequence (whole entry): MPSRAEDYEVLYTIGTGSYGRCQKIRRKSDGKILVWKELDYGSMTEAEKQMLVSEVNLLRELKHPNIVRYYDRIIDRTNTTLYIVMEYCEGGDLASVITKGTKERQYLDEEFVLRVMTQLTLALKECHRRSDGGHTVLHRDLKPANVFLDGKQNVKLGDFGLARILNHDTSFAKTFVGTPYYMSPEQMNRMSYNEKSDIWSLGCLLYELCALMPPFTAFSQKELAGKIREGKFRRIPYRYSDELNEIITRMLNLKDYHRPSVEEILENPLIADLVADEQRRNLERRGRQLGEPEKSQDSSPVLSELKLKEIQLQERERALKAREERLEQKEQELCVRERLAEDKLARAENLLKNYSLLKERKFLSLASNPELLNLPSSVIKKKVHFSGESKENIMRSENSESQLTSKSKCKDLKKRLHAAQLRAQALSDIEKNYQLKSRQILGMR

[15] = target: T6, Serine/threonine-protein kinase Nek2 (Homo sapiens); settings: at 1 µM
[16] = target: Serine/threonine-protein kinase Nek6 (Homo sapiens) (UniProt Q9HC98); settings: at 0.1 µM
Chain of Serine/threonine-protein kinase Nek6 (Homo sapiens) (Q9HC98 whole entry): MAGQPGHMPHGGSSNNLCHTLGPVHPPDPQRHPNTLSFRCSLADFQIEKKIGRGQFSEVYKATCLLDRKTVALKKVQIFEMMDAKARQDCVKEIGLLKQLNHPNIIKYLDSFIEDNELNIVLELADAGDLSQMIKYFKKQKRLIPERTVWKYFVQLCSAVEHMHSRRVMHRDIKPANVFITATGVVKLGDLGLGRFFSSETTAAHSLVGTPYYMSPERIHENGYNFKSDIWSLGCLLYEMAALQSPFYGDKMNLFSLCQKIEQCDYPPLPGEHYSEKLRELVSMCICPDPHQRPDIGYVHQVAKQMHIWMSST

[17] = target: Serine/threonine-protein kinase Nek6 (Homo sapiens) (UniProt Q9HC98); settings: at 1 µM
[18] = target: Serine/threonine-protein kinase Nek7 (Homo sapiens) (UniProt Q8TDX7); settings: at 0.1 µM
Chain of Serine/threonine-protein kinase Nek7 (Homo sapiens) (Q8TDX7 whole entry, looked up): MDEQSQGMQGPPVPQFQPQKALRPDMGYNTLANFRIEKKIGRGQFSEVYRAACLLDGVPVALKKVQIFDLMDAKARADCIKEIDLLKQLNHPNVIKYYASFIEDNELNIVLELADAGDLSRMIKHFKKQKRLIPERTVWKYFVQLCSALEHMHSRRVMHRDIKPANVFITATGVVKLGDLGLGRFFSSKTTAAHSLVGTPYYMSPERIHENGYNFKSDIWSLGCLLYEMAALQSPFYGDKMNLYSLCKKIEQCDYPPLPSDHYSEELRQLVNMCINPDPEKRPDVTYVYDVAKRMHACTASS

[19] = target: Serine/threonine-protein kinase Nek7 (Homo sapiens) (UniProt Q8TDX7); settings: at 1 µM
[20] = target: T7, Serine/threonine-protein kinase Nek9 (Homo sapiens) (UniProt Q8TD19); settings: at 0.1 µM;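 also: reported value is the mean percent inhibition of NEK9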
T7 sequence (whole entry): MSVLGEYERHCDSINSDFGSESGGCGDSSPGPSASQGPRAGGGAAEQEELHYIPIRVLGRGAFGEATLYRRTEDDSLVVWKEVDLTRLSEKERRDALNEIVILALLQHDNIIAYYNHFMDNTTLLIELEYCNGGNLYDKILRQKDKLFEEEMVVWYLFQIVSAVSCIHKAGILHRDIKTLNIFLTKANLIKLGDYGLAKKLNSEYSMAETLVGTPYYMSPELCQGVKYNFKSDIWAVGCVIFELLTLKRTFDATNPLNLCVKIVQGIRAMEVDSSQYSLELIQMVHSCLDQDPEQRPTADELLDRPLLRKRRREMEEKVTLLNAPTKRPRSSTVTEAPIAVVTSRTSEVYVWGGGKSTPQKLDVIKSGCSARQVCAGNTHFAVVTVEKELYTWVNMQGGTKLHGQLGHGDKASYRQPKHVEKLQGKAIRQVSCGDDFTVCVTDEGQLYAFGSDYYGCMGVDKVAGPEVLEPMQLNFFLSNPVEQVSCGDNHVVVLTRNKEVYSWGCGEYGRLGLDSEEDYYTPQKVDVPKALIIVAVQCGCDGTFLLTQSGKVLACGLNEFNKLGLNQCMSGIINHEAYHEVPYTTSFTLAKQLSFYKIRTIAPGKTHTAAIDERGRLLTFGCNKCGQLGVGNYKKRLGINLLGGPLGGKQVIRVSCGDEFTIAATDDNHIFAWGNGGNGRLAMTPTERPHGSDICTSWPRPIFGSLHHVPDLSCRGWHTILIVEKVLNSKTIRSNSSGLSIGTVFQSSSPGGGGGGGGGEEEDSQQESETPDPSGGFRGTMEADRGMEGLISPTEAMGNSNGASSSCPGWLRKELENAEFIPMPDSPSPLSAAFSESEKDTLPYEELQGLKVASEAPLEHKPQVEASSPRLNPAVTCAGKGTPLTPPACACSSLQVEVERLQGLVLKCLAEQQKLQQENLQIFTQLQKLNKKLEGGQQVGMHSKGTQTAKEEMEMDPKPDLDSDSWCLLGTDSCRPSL

Chain of Sphingosine kinase 1 (Homo sapiens) (Q9NYA1 whole entry): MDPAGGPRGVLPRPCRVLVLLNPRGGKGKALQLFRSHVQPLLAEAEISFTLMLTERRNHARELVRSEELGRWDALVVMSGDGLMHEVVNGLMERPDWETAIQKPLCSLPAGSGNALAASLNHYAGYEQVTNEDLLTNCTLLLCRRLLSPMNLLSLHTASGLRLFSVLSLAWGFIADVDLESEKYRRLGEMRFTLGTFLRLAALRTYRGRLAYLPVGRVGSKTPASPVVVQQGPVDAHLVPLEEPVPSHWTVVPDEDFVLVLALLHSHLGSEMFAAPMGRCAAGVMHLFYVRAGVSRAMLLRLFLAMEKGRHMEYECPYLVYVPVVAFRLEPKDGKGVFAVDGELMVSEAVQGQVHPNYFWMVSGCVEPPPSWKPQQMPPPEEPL

Structure (SMILES)	inhibition [1]	inhibition [2]	inhibition [3]	inhibition [4]	inhibition [5]	inhibition [6]	inhibition [7]	inhibition [8]	inhibition [9]	inhibition [10]	inhibition [11]	inhibition [12]	inhibition [13]	inhibition [14]	inhibition [15]	inhibition [16]	inhibition [17]	inhibition [18]	inhibition [19]	inhibition [20]
O=C(Nc1n[nH]c2nc(-c3ccc(O)cc3)c(Br)cc12)C1CC1	-0.49%	-0.76%	-0.74%	3.43%	5.84%	8.51%	12.4%	6.98%	9.61%	8.95%	12.2%	3.52%	11.2%	6.4%	9%	3.51%	15.2%	13.2%	46.3%	13.9%
COc1cc(Nc2ncc3c(C)nc(-c4cccc(C(F)(F)F)c4)n3n2)cc(OC)c1OC	-1.99%	0.44%	-3.1%	9.99%	43.1%	-0.47%	4.04%	3.58%	3.21%	10.6%	18.9%	4.76%	21.8%	7.77%	37.5%	4.4%	9.1%	5.91%	10.5%	54.9%
